Screens as filed in PubChem BioAssay.
Akt phos inh: inhibitors of Akt phosphorylation | activity change, % for hits at 50 µM | 360,000 tested, 0.32% active | AID 651550 | Neuro2A IGF-stimulated pAkt S473 HTRF, 20 min; active compounds read low; in the data active = activity change below about -80%; inconclusive = mostly about -51% to -80%
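Single-point screen (50 µM final compound) in Neuro2A cells stimulated 20 min with 6 nM IGF at 37 deg C. After lysis, Ser473-phosphorylated Akt read by HTRF (ex 330 nm, em 615/665 nm) as the 665/615 ratio.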
TCR activator: activates T cell receptor signaling | primary human leukocytes, anti-CD3, IL-2 HTRF, 48 h | Potency, µM (doses to about 9.22 µM), usual class: activators | 330,000 tested, under 10 active; active = well fitted activation curve with a large enough effect; inconclusive = small, poorly fitted or top-dose-only effect, or another doubt; inactive = no such curve, though single readings can be large or run the other way
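48 hr co-incubation of compounds, a-CD3 beads and primary human leukocytes; IL-2 quantified homogeneously by HTRF with anti-IL-2 K and d2 conjugates.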
TSHR antagonist: human thyrotropin receptor antagonism; P16473; TSHR-expressing cells, TSH-stimulated cAMP HTRF, 2 h; active compounds read low; activity change, negative = inhibition, % at 11.5 µM; 330,000 tested, 0.2% active; AID 504810;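 active = activity change below a set negative limit, meaning inhibition stronger than a set level, cut at about -70% in these data; inconclusive = activity change between two set negative limits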
Target sequence (P16473 whole entry, looked up): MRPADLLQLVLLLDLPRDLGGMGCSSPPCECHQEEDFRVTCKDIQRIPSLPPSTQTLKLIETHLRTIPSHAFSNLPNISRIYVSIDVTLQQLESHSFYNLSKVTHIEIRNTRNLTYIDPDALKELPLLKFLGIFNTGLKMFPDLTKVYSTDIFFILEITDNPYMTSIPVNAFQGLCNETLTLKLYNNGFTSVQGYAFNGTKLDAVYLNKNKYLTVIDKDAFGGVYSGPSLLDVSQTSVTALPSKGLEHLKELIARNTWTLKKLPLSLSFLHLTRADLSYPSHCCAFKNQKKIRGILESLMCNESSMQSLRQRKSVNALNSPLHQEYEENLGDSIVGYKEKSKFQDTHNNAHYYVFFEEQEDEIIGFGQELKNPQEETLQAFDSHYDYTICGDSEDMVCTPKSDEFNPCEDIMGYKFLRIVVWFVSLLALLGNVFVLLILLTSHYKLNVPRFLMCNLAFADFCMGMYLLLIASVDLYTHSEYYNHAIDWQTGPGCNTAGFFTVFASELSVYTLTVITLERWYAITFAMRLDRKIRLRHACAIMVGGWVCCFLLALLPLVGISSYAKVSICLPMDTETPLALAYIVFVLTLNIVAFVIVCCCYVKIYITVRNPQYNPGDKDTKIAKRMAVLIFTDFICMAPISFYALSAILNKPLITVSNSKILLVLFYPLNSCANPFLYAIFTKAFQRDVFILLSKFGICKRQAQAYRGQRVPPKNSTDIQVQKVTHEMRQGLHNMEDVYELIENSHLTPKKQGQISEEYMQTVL
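Inhibition of cAMP made by TSHR-expressing cells under TSH stimulation (4nM final, EC80; 2 h, 37 deg C) is quantified with a one-step lysis HTRF kit, anti-cAMP cryptate versus cAMP-d2.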
CCT modulator: cytosolic chaperonin activity modulation; activity change, % (test concentration not listed), hits read low; purified chaperonin ATPase assay, HTRF ADP detection, 30 min; 360,000 tested, 0.3% active; in the data active = activity change below about -30%
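Nucleotide hydrolysis assay: TRiC at 20–40 nM final (set by batch activity) with 10 uM ATP, 30 min at 37 °C, in presence of 76 uM compound. Detection by competitive ADP HTRF, 30 min ambient.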
Each line names hits and unclear results; the compound was inactive in the other large screens. Shown are actives, neighbours in structure and some others; about 0.74% of the full set was active somewhere.

COC(=O)c1sccc1NC(=O)c1ccccc1C(=O)O	none (no result: TSHR antagonist)
CC(=O)Nc1cc(-c2cccc(C(=O)NCCN(C)C)c2)cn2c(-c3ccccc3)cnc12	CCT modulator -38.1 (no result: Akt phos inh, TCR activator, TSHR antagonist)
O=C(CSc1ccccc1)Nc1ccncc1	Akt phos inh -139.0%
CCCn1nc(NC(=O)CC)c2cc3cccc(C)c3nc21	none
Cc1cccc(-n2c(SCC(=O)N3CCCC3)nc3n[nH]c(C)c3c2=N)c1	Akt phos inh -103.7%
CCC(C)c1ccc(OCC(=O)Nc2ccc3c(c2)C(=O)NC3=O)cc1 (stereo not given)	none (no result: TCR activator)
Cc1nnc(Sc2cc(NCCO)c([N+](=O)[O-])c3nonc23)s1	CCT modulator -57.6
Cn1c(=O)c2c(nc(NCC(O)CO)n2CCc2ccccc2)n(C)c1=O (stereo not given)	none
C=CCOC(=O)CCCC(=O)NC1CCCCC1	Akt phos inh -128%
COCc1cc(C)nc2sc(C(=O)Nc3ccccc3F)c(N)c12	none
Cc1cc(NC(=O)CCC(=O)N(Cc2ccco2)C2(C(=O)NC3CCCCC3)CCCC(C)C2)no1 (stereo not given)	none
CCc1ccccc1NC(=O)CN(C)Cc1c(O)ccc2ccccc12	none
Brc1ccc(-c2nnc3sc(CN4CCC5(CC4)OCCO5)cn23)cc1	Akt phos inh -101.8% (no result: TCR activator)
Nc1ncnc2c1ncn2CCOc1ccccc1	CCT modulator -30.9
O=C(NCc1ccccc1)C(c1cccnc1)N(C(=O)c1csnn1)c1ccccc1 (stereo not given)	none
Cc1cc(C)cc(N(CCC#N)C(=O)CSc2nc3nc(C)cc(C)n3n2)c1	none
On1cnnc1-c1ccccc1	Akt phos inh -91%
O=C(c1ccco1)N1CCN(c2ccccc2F)CC1	Akt phos inh -117%
CS(=O)(=O)N(CC(=O)N1CCN(Cc2ccccc2)CC1)c1ccc(F)cc1	none
Cc1cc(NC(=O)CSc2nnc(COc3ccccc3)o2)no1	Akt phos inh -127%
COc1cccc(NC(=O)/C=C/c2ccco2)c1	none
CC(=O)Nc1c2c3c(cccc3n(C)c1=O)C(=O)c1ccccc1-2	Akt phos inh -113.2%
CCC(C)C(NC(=O)C(Cc1ccc(O)cc1)NC(=O)OCc1ccccc1)C(=O)OC (stereo not given)	none (no result: TCR activator, TSHR antagonist)
CN(C(=O)CN1C(=O)/C(=C/c2ccccc2Cl)SC1=S)C1CCS(=O)(=O)C1 (stereo not given)	TSHR antagonist -126.4
CC(C)NC(=O)c1sc(=S)n2c1[nH]c(=O)c1ccc(C(=O)NCCc3ccc(Cl)cc3)cc12	TSHR antagonist inconclusive
COC(=O)C1C(O)=C(C=Nc2cccc3ccccc23)C(=O)CC1(C)C (stereo not given)	none
O=C(NCCc1ccccc1)c1ccc2c(=O)[nH]c3c(C(=O)NCC4CCCO4)sc(=S)n3c2c1 (stereo not given)	TSHR antagonist inconclusive
COc1ccc(C2CC(c3cccs3)=NN2C(=O)CSc2nc(=O)n3ccc(C)cc3n2)cc1 (stereo not given)	CCT modulator -46.4
Cc1cc(C)n(Cc2ccc(C(=O)NN)o2)n1	CCT modulator -49.9
O=C(CN1C(=O)NC2(CCCC2)C1=O)N1CCN(S(=O)(=O)c2cccc(C(F)(F)F)c2)CC1	none
Cc1cc(C(=O)CSc2cccc[n+]2[O-])c(C)n1-c1ccc(Br)cc1	none (no result: Akt phos inh, TCR activator, CCT modulator)
Cc1ccc(NC(=O)CCn2c(=S)oc3ccccc32)cc1F	none
Cc1ccc(C2CC(c3cccs3)=NN2C(=O)CSc2nc(=O)n3ccc(C)cc3n2)cc1 (stereo not given)	none (no result: Akt phos inh, TCR activator, CCT modulator)
CCOc1ccccc1CNC(=O)Cn1ccc2cc(S(=O)(=O)N3CCCC3)ccc21	none
CC(C)Cc1nnc(NC(=O)CSc2nc(=O)cc(N)n2-c2ccccc2)s1	Akt phos inh -114%
COc1ccc(C(CNC(=O)c2cccc(S(=O)(=O)Nc3ccccc3OC)c2)N2CCCC2)cc1 (stereo not given)	CCT modulator -50.9
CCN(CC)c1ccc(C=NCCc2ccc(S(N)(=O)=O)cc2)cc1	none
CCC(C)NC(=O)CSc1nc2cc3c(cc2c(=O)n1Cc1ccco1)OCO3 (stereo not given)	none
CCOc1ccc(C(=O)OCCN(C)C)cc1	CCT modulator -32.0
COc1ccc(C)cc1NC(=O)Nc1cccc(C(=O)O)c1	none
COC(=O)C1C(O)=C(C=NCc2ccccc2)C(=O)CC1(C)C (stereo not given)	Akt phos inh -113.7%
CCOC(=O)N1CCN(C(=O)c2ccc(Cn3c(=S)[nH]c4cc5c(cc4c3=O)OCO5)cc2)CC1	none
O=C(CSc1nnnn1Cc1ccccc1)N1CCN(c2ccccc2)CC1	CCT modulator -37.4 (no result: TCR activator)
CNc1c(NC(=O)c2ccc3c(c2)OCO3)c(=O)oc2ccccc12	TSHR antagonist -135.9
Cc1ccc(S(=O)(=O)N(CC(O)CN(C)C)c2ccccc2)cc1 (stereo not given)	Akt phos inh -108.5%
CCCN1C(=O)c2ccccc2NC1c1ccc(OC)cc1OC (stereo not given)	none
NC(C(=O)N[C@@H]1C(=O)N2C(C(=O)O)=C(Cl)CS[C@H]12)c1ccccc1 (stereo not given in full)	none (no result: Akt phos inh, TCR activator, CCT modulator)
COc1ccc(CNCCCC(=O)Nc2c(Cl)ccc(C)c2Cl)cc1OC	CCT modulator -48.0
Cc1cc(C(=O)CSc2cccc[n+]2[O-])c(C)n1-c1ccccc1	CCT modulator -37.5
COc1ccc(NC(=S)N(C(C)C)C2CCN(C(C)C)CC2)cc1Cl	TSHR antagonist -80.9 (no result: Akt phos inh, TCR activator, CCT modulator)
Cc1[nH]n(-c2ccccc2)c(=O)c1/C=N/NC(=O)c1ccc(O)cc1O	none
Cc1sc2nc(-c3cccs3)oc(=O)c2c1C	none
COc1ccc(C2C3=C(CCCC3=O)Nc3nc(SCc4ccc(C(=O)O)cc4)nn32)cc1OC (stereo not given)	none
Cc1[nH]c(=O)[nH]c(=O)c1S(=O)(=O)N1CCCC(C(=O)N2CCN(c3ccccc3Cl)CC2)C1 (stereo not given)	Akt phos inh -124%
Cc1nn(C)c(C)c1S(=O)(=O)N1CCCC(C(=O)N2CCN(c3ccc(Cl)cc3)CC2)C1 (stereo not given)	Akt phos inh -107%
Cc1ccc(C(=O)CCS(=O)(=O)c2ccc(Br)cc2)cc1	none
O=C(Nc1cccc(-c2nc3ccccc3s2)c1)c1cc(-n2cnnc2)ccc1Cl	none
CC1(CCC#N)N=C(SCCC#N)N(c2ccccc2)C1=O (stereo not given)	Akt phos inh -117.3%
COc1cccc2cc(C(C)N(CCCN3CCOCC3)C(=S)Nc3ccc(C)c(C)c3)oc12 (stereo not given)	none
CC(O)CNc1nc2c(c(=O)n(C)c(=O)n2C)n1CCc1ccccc1 (stereo not given)	Akt phos inh -111.5%
Cc1ccc(C)c(NC(=O)CN(C)C(=O)c2cc(C3CC3)nn2-c2ccccc2)c1	none (no result: TSHR antagonist)
O=C(O)c1ccccc1NC(=O)C(Cc1ccccc1)N1C(=O)c2ccccc2C1=O (stereo not given)	CCT modulator -32.4
Cc1oc(-c2cccc(Cl)c2)nc1CN1CCC(C(=O)NCC2CCCO2)CC1 (stereo not given)	none (no result: Akt phos inh)
CCn1c(CSc2nc3ccccc3s2)nnc1SCC(=O)c1ccc2c(c1)OCCO2	Akt phos inh -108.1% (no result: TCR activator)
O=[N+]([O-])c1c(NCCCO)cc(Sc2nc3ccccc3s2)c2nonc12	TSHR antagonist -94.2
COc1ccc(NC(=S)N2CCN(C(=O)c3ccco3)CC2)cc1	none
CCOC(=O)CNC(=O)CNC(=O)c1ccc(OC)cc1	Akt phos inh -108.0%
